Screening data from PubChem BioAssay.
Sampled rows, rich in hits. Any-hit rate of the full collection: about 0.51%.
AddAB inh – less growth of phage-infected E. coli with AddAB; E. coli expressing H. pylori AddAB, absorbance growth; inhibition, % at 11.9 µM; 0.29% of 330,000 active; AID 435030; in the data active means inhibition above about 12%
E coli growth-1 – counter-screen for AddAB inhibitors: E. coli growth inhibition; E. coli V3065 growth, OD600 absorbance, 18 h; inhibition, % at 11.9 µM; AID 449728; 0.27% of 330,000 active;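 active means inhibition above the campaign's mean inhibition across all tested compounds plus 3 SD, cut at about 9.9% in these data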;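 further: uninfected addAB+ strain grown without phage in ampicillin broth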
E coli growth-2 – inhibitors of Escherichia coli growth; OD600, 23 h; stronger effect = lower value; OD600 absorbance (no concentration beside the values); 0.21% of 330,000 active; AID 1053175;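 active means OD600 absorbance below the run mean of sample wells minus 3.6 SD, in any replicate, cut at about 0.56 in these data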
phage Ecoli inh – E. coli growth loss with phage present | growth absorbance | inhibition, % at 11.9 µM | 0.26% of 360,000 active; in the data active means inhibition above about 11%
p-CIP stab down – compounds decreasing mouse p/CIP protein stability; 0.01% of 290,000 active; F442A p/CIP-EGFP cells, EGFP fluorescence, 16 h; decrease of EGFP signal, % at 10 µM; Q05BA5; AID 1984;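 active means EGFP signal decrease of at least 30% at 10 µM or well 3 SD below plate mean, unless failing retest; inactive means the rest, including hits failing retest or dose response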
Tat export inh – blocks Tat-dependent protein export in E. coli; E. coli MC4100 TorA-mCherry Tat export, fluorescence; inhibition, % at 10 µM; 0.036% of 340,000 active; AID 488895;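 active means mean replicate inhibition at least 50% and at least half of replicates individually reaching 50%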;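 further: exported cargo escapes ClpAP degradation while cytoplasmic cargo is degraded and loses fluorescence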
AddAB conf – confirmation screen: growth loss of phage-infected E. coli expressing H. pylori AddAB; shares compounds with AddAB inh; E. coli V3065 expressing H. pylori AddAB, T4 phage, OD; T4 phage with gene 2 nonsense mutations; inhibition, % at 11.9 µM; 64% of 880 active; AID 488942;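 active means mean inhibition above a set limit taken from the earlier primary screen, cut at about 13% in these data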;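 further: higher means less bacterial growth since AddAB block lets phage replicate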
RecBCD counter – reduces growth of phage-infected RecBCD+ E. coli, AddAB inhibitor counter-screen. shares compounds with AddAB inh. E. coli V66 + mutant T4 phage, OD growth. inhibition, % at 11.9 µM. 73% of 880 active;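 active means mean inhibition above the mean of solvent-only control wells plus 3 SD, cut at about 4% in these data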;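 further: optical density read after an 18 h incubation at 37 °C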
bact viab count – counter-screen: bacterial growth inhibition; shares compounds with AddAB inh; bacterial viability, absorbance (AddAB counterscreen); inhibition, % at 11.9 µM; 35% of 880 active; in the data active means inhibition above about 25%
Large screens that a line does not name were inactive (follow-up assays come after a bar, where shown).

Cc1ccc(CNC(=O)C2CCN(S(=O)(=O)c3c(C)noc3/C=C/c3ccco3)CC2)cc1	none
COc1ccc(OC)c(C(=O)c2oc3ccccc3c2NC(C)=O)c1	none
CN1CCc2cc3c(c4c2[C@H]1[C@H](O)c1ccccc1-4)OCO3	AddAB inh 13 (no result: E coli growth-2) | AddAB conf 27 | RecBCD counter inactive | bact viab count inactive
CCOC(=O)c1c(C)nc(C)c2c(=O)oc3ccccc3c12	AddAB inh 98, E coli growth-1 99 | AddAB conf inactive | RecBCD counter inactive | bact viab count inactive
CCc1cccc(C)c1NC(=O)CN1CCN(S(=O)(=O)c2ccc(C(C)(C)C)cc2)CC1	none (no result: p-CIP stab down)
COc1ccc(CCNC(=O)c2ccc(CN3CCC(Cc4ccccc4)CC3)cc2)cc1OC	AddAB inh 14 | AddAB conf inactive | RecBCD counter inactive | bact viab count inactive
COc1cccc(Cn2nnc(C(=O)NCc3ccc(F)cc3)c2N)c1	AddAB inh 21 | AddAB conf inactive | RecBCD counter inactive | bact viab count inactive
O=C(O)[C@H](O)[C@@H](O)C(=O)O	AddAB inh 24.7 (no result: p-CIP stab down) | AddAB conf inactive | RecBCD counter inactive | bact viab count inactive
COc1c(N2CC3CCCNC3C2)c(F)cc2c(=O)c(C(=O)O)cn(C3CC3)c12 (stereo unspecified)	E coli growth-2 0.058 (no result: AddAB inh, E coli growth-1, phage Ecoli inh, p-CIP stab down, Tat export inh)
CC1(C)OC(=O)C(=NNc2ccc(O)cc2)C(=O)O1	AddAB inh 15.8 | AddAB conf 17.0 | RecBCD counter inactive | bact viab count inactive
C/C(=N\Nc1nc2ccccc2[nH]1)c1ccccn1	AddAB inh 27, E coli growth-1 27, phage Ecoli inh 27 (no result: E coli growth-2) | AddAB conf 25 | RecBCD counter 14 | bact viab count inactive
Cc1nc2ccc(Cc3ccc4nc(C)[nH]c4c3)cc2[nH]1	AddAB inh 16 | AddAB conf inactive | RecBCD counter 5.8 | bact viab count inactive
CC1CCCN(C(=O)C2CCC(CNc3c(N4CCCCC4)c(=O)c3=O)CC2)C1 (stereo unspecified)	none
CC1(C)CC(=O)C(C(c2cccnc2)C2C(=O)CC(C)(C)CC2=O)C(=O)C1	none
COc1ccc(OCC(O)CNc2ccc(Br)cc2)cc1 (stereo unspecified)	AddAB inh 12 | AddAB conf 13 | RecBCD counter 9.3 | bact viab count inactive
CCOC(=O)c1nn(-c2ccccc2F)c(-c2ccccc2)c1C(=O)c1ccccc1	none
Cc1ccc(C(=O)N/N=C\c2ccc(-c3ccc([N+](=O)[O-])cc3)o2)cn1	none (no result: E coli growth-2)
Nc1nn2c(-c3ccccc3)cc(=O)[nH]c2c1N=Nc1ccc(O)cc1	AddAB inh 19, E coli growth-1 10 | AddAB conf 27 | RecBCD counter inactive | bact viab count inactive
C=Cc1ccc(COC(=O)c2cn(CC)c3nc(C)ccc3c2=O)cc1	none
COC(=O)c1cc(=O)n(CCc2ccccc2)c(=Nc2ccc(F)cc2)s1	AddAB inh 99.2, E coli growth-1 98.5 | AddAB conf inactive | RecBCD counter inactive | bact viab count inactive
CCNC(=S)Nc1cc(Cl)ccc1Oc1ccccc1	none
O=C(Nc1cc(C(F)(F)F)ccc1-n1cncn1)c1ccc([N+](=O)[O-])o1	AddAB inh 17.6, E coli growth-1 14.4 (no result: p-CIP stab down) | AddAB conf 73.0 | RecBCD counter 5.7 | bact viab count inactive
COc1ccc(Cl)cc1C(=O)Nc1ccc(NC(C)=O)cc1	none
COC(=O)c1cc(NC(=O)Nc2cccc(Cl)c2)ccc1Cl	phage Ecoli inh 12
